# The source made the active and inactive calls.
# Key:
# Albumin (Bos taurus) = Albumin (Bos taurus) (UniProt P02769); assay: compounds binding labelled BSA control protein – biochemical, small-molecule microarray, Alexa647 label, 635/667 nm fluorescence, artefact control for SMM control protein annotation, profiling panel (AID 1118); details: BSA-A647 binding, fluorescence 635 nm, higher = more signal;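 note: score merges 667 nm emission intensity and signal-to-noise per printed compound spot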
# [1] = probe aXIP binding to arrayed compounds – biochemical, NeuroSMM set, 635/667 nm fluorescence, primary screen (AID 1119); details: small-molecule microarray, higher = more signal, called active from +8 up or from −8 down;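 note: probe is the protein aXip251-270 applied at 1 µg/mL to compound-printed slides; binding of probe to printed compounds measured as 667 nm fluorescence plus signal to noise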
# [2] = probe aNOTCH3 binding on compound microarray – biochemical, small-molecule microarray, 635/667 nm fluorescence, primary screen (AID 1120); details: higher = more signal;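 note: probe is a biotin-tagged antibody raised against NOTCH3 rather than NOTCH3 protein; score merges spot fluorescence near 667 nm with spot signal to noise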
# [3] = probe aNOTCH2 binding on compound microarray – biochemical, small-molecule microarray, 635/667 nm fluorescence, primary screen (AID 1121); details: higher = more signal;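 note: score merges feature fluorescence read at 667 nm with its signal to noise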
# [4] = molecular target: Carbonic anhydrase 2 (Homo sapiens) (UniProt P00918); assay: compounds binding carbonic anhydrase 2 – biochemical, small-molecule microarray, Alexa647-labelled CAII, profiling panel (AID 1122); details: CAII-A647 binding fluorescence, higher = more signal
# [5] = COS7 lysate on small-molecule microarray, probe aHis, 635 nm (AID 1123); details: COS7 cell lysate, fluorescence, higher = more signal;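 note: z-score combines 667nm fluorescence intensity with signal-to-noise per printed compound spot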
# [6] = probe aLAP1 signal on lysate-treated microarray – cell lysate, small-molecule microarray, COS7 lysate, primary screen (AID 1124); details: probe aLAP1, fluorescence, higher = more signal;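 note: lysate comes from COS7 cells expressing LAP1 and is applied at 0.3 µg/mL; score merges spot fluorescence near 667 nm with signal-to-noise over triplicate slides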
# Sam68 (KHDRBS1) = assay: compounds binding KHDRBS1 protein – biochemical, small-molecule microarray, 635 nm fluorescence, primary screen (AID 1125); details: higher = more signal;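 note: score merges 667 nm channel intensity with signal to noise over triplicate slides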
# [7] = test system: Chordin-like protein 2 (CHRDL2); assay: compounds binding chordin-like 2 – biochemical, small-molecule microarray, 635 nm fluorescence, primary screen (AID 1126); details: fluorescence 635 nm, higher = more signal;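 note: printed compound slides probed with Chrdl2 protein at 4 µg/mL for 1 h at 4 C; score merges 667 nm emission intensity with signal to noise over three replicate slides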
# [8] = molecular target: Concanavalin-A (Canavalia ensiformis) (UniProt P02866); assay: compounds binding concanavalin A lectin – biochemical, small-molecule microarray, Alexa647 label, 635 nm, artefact control for SMM control protein annotation, primary screen (AID 1127); details: ConA-A647 binding fluorescence, higher = more signal;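 note: z combines 667 nm emission intensity with signal-to-noise across three replicate slides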
# Sequence of Concanavalin-A (Canavalia ensiformis) (P02866 whole entry, looked up): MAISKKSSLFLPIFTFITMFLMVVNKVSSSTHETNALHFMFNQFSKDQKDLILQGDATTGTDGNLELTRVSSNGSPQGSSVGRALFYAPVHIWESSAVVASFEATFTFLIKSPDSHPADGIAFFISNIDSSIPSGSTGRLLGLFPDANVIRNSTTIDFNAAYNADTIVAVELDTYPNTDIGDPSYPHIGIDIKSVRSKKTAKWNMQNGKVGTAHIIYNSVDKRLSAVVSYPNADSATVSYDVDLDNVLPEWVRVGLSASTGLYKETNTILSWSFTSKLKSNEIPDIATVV
# Sequence of Albumin (Bos taurus) (P02769 whole entry, looked up): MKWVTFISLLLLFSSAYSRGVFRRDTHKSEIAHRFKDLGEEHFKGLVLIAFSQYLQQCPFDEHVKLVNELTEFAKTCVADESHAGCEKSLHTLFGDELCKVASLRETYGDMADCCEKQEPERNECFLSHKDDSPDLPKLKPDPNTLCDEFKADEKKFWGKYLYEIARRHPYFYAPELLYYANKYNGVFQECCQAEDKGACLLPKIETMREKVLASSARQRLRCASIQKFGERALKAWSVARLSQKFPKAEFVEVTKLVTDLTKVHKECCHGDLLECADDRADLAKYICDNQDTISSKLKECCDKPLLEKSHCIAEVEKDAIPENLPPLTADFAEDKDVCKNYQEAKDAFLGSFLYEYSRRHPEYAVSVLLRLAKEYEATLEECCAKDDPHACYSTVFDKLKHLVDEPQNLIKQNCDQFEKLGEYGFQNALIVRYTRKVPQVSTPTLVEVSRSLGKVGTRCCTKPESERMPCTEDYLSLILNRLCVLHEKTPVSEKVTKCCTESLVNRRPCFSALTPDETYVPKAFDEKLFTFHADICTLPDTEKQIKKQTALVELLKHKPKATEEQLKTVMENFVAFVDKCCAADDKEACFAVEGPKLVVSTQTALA
SMILES,composite z-score (Albumin (Bos taurus)),composite Z-score [1],composite z-score [2],composite z-score [3],composite z-score [4],composite z-score [5],composite z-score [6],composite z-score (Sam68 (KHDRBS1)),composite z-score [7],composite z-score [8]
COC(=O)[C@@]1(Cc2ccccc2)[C@H]2c3cc(C(=O)N(C)C)n(Cc4cc(C)n(C)n4)c3C[C@H]2CN1C(=O)c1ccccc1,1,-0.138 (inactive),0.718,0.258,0.931,2.63,0.993,0.812,-0.979,0.711
CCCN1C(=O)[C@@]2(CCC(=O)OC(C)(C)C)N=C(c3ccc(OCCCO)cc3)O[C@H]2c2ccccc21,0.556,0.548 (inactive),0.0225,-0.0633,0.376,1.69,0.0436,1.31,0.345,0.958
O=C1O[C@H](c2ccccc2)[C@H](c2ccccc2)N2[C@H]1[C@@H](C(=O)N1CCN(c3ncccn3)CC1)[C@]1(C(=O)Nc3ccccc31)[C@H]2c1ccc(OCCO)cc1,0.204,-0.317 (inactive),0.183,-0.0986,0.301,1.75,0.151,1.3,0.602,0.536
CCCCC(CC)C(O)C1C=CC2C(=O)N(c3ccccc3)C(=O)C2N1Nc1ccccc1 (stereo not given),0.83,0.392 (inactive),0.206,-0.122,0.665,2.28,0.297,0.883,-0.804,0.964
O=C1C2C=CC(C(O)c3ccc(F)cc3)N(Nc3ccccc3)C2C(=O)N1c1ccccc1 (stereo not given),0.843,0.121 (inactive),0.189,0.0449,0.734,2.88,-0.364,0.654,-0.527,-0.398
COCCOC(=O)N1C(=O)[C@@]2(c3cc(C#CCNC(N)=O)ccc31)[C@H](c1ccccc1OCCO)N1[C@H](c3ccccc3)[C@H](c3ccccc3)OC(=O)[C@H]1[C@@H]2C(N)=O,-0.117,-0.479 (inactive),-0.0345,-0.148,0.475,-0.726,0.177,1.22,0.616,1.18
O=C1O[C@H](c2ccccc2)[C@H](c2ccccc2)N2[C@H]1[C@@H](C(=O)O)[C@]1(C(=O)Nc3ccc(C#CC4(O)CCCCCC4)cc31)[C@H]2c1ccc(OCCO)cc1,0.906,-0.0503 (inactive),0.0876,-0.0727,0.672,2.58,0.78,1.29,-0.862,1.06
C=CCNC(=O)[C@H]1[C@@H]2C(=O)O[C@@H](c3ccccc3)[C@@H](c3ccccc3)N2[C@@H](c2ccc(O)cc2)[C@]12C(=O)N(C(=O)OCCOC)c1ccc(C#CCCO)cc12,0.534,-0.228 (inactive),-0.155,-0.0942,0.701,2.1,0.881,1.08,-0.445,0.903
COCC(=C=CC[C@@H](O)c1ccc(CO)o1)CCO,-0.606,0.111 (inactive),-0.215,-0.118,0.349,-0.185,1.51,0.101,0.689,0.188
C=C(CCCC)/C(=C/C[C@H](OC(C)=O)c1ccc(CO)o1)c1cnc2ccccc2c1,0.475,-1.16 (inactive),0.0282,-0.14,0.73,0.612,-0.193,1.05,0.968,0.931
COCCOC(=O)N1C(=O)[C@@]2(c3cc(C#CCNC(N)=O)ccc31)[C@H](C(=O)N1CCc3cc(OC)c(OC)cc3C1)[C@H]1C(=O)O[C@H](c3ccccc3)[C@H](c3ccccc3)N1[C@@H]2c1ccc(OCCO)cc1,-0.717,0.202 (inactive),0.289,-0.186,0.225,0.423,0.406,0.398,0.286,1.09
COc1ccc(CCN2C(=O)[C@@]3(Cc4ccccc42)c2ccccc2C(=O)N(Cc2ccccc2Cl)[C@H]3c2ccc(CO)cc2)cc1,-0.091,-0.0503 (inactive),-0.125,-0.137,0.855,-0.247,0.296,-0.383,-1.06,-0.199
COc1ccc(C(=O)Nc2cccc(CN3C(=O)[C@@]4(O[C@@H](CCn5cc(CCO)nn5)[C@H]([Si](C)(C)c5ccc(OC)cc5)[C@H]4C)c4ccccc43)c2)cc1,-0.194,1.4 (inactive),0.149,-0.084,0.411,0.733,-0.046,1.3,1.05,1.08
Cc1ccc(S[C@]2(C(=O)NCC(C)C)CC(=O)N(Cc3ccccc3)[C@@H]2c2ccc(CO)cc2I)cc1,0.256,0.552 (inactive),0.0301,-0.125,0.633,1.21,0.888,1.18,0.718,0.939
O=C(NCc1ccccc1)[C@]1(CCS(=O)(=O)c2ccccc2)N=C(c2ccc(OCCCO)cc2)O[C@@H]1c1ccccc1,0.714,0.235 (inactive),0.296,-0.048,0.555,0.751,0.379,1.31,0.205,1.08
O=C(CS)NCCCCCCNC(=O)[C@H]1C[C@H]2C(=O)N3CCC[C@H]3C(=O)N2[C@H]1c1cccc(OCCO)c1,0.0023,-0.254 (inactive),0.0242,-0.105,0.528,2.51,0.407,1.29,0.97,1.02

# From PubChem BioAssay
